Assay outcomes deposited in PubChem by National Center for Advancing Translational Sciences (NCATS).
A selection: hits, their analogues and other compounds. The true share with any hit is near 15%.
Sm TGR inh = inhibitors of Schistosoma mansoni thioredoxin glutathione reductase; Q962Y6; purified TGR, DTNB reduction, TNB absorbance 405 nm; Potency, µM (titrated, usually from 114 µM), for inactives: at the top dose activity change, negative = inhibition, usual class: inhibitors; actives 3% (n = 360,000); also: potency is read from the fitted curve at half-maximal effect; % is scaled to controls: 0 for no effect and ±100 for the full control effect; nearly all actives have a fitted effect of over 60% in size
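Kinetic colorimetric format: TGR-catalysed, NADPH-driven DTNB reduction monitored via TNB absorbance. Enzyme dispensed at 20 nM; compound exposure 15 min at room temperature before reaction start.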
Pf growth 96h = inhibits malaria parasite growth, 96 h. P. falciparum luciferase reporter growth, 96 h. Potency, µM (titrated, usually from 28.7 µM), for the others: at the highest dose activity change, negative = inhibition, actives largely listed as inhibitors. actives 6.9% (n = 320,000); also: potency is read from the fitted curve at half-maximal effect; % is scaled to controls: 0 for no effect and ±100 for the full control effect
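Cell-based qHTS: luciferase-tagged P. falciparum in erythrocytes (2% hematocrit, 0.05% parasitemia final) incubated with compounds for 96 hours, 37 C, 5% CO2; luciferase detection reagent then added and luminescence measured.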
SARS PLpro yeast = blocks SARS-CoV papain-like protease in a yeast assay; S. cerevisiae expressing SARS-CoV PLpro, growth rescue; AID 485353; actives 0.19% (n = 330,000); Potency, µM (highest dose often 32.9 µM), without a hit: at the highest dose activity, positive = growth rescue, most hits filed as activators; calls by dose curve; also: potency is read from the fitted curve at half-maximal effect; 0% is about no effect; nearly all actives have a fitted effect of over 55% in size
Pf growth 48h = inhibits P. falciparum growth in the first generation, 48 h | P. falciparum luciferase growth in erythrocytes, 48 h | Potency, µM (titrated, usually from 28.7 µM), for inactives: top-dose activity change, negative = inhibition, usual class: inhibitors | actives 5.9% (n = 310,000); also: potency is read from the fitted curve at half-maximal effect; % is scaled to controls: 0 for no effect and ±100 for the full control effect
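Luciferase-expressing P. falciparum in infected erythrocytes (2% hematocrit, 0.1% parasitemia final) in RPMI 1640/0.5% Albumax were exposed to compound for 48 hours at 37 C, 5% CO2; growth read as luminescence.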
HCMV inh = blocks human cytomegalovirus replication | HFF cells, HCMV-luciferase reporter, 72 h; hits give low values | activity change, negative = inhibition, % at 57.5 µM | actives 4.5% (n = 410,000) | AID 1259415; in the data active = activity change below about -60%; inconclusive = no clear call, values can overlap the other calls; inactive = above about -39%; also: % is scaled to controls: 0 for no effect and ±100 for the full control effect
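Luciferase read-out from HCMV-luciferase-infected HFFs (MOI 1 PFU/cell) 72 h post infection at 37C; compounds added after 16 h cell attachment; activity normalized between buffer-only basal and Salinomycin (10uM) inhibitor controls.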
HCV inhibitor = blocks hepatitis C virus. Huh7.5.1 HCVcc-Cre infection, luciferase reporter, 44 h. Potency, µM (titrated, usually from 41.8 µM), for inactives: at the highest dose activity change, negative = inhibition, most hits filed as inhibitors. actives 3.4% (n = 340,000); also: potency is read from the fitted curve at half-maximal effect; % is scaled to controls: 0 for no effect and ±100 for the full control effect
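Luciferase read-out (15 sec integration) after a 15 min room-temperature substrate step quantifies HCVcc-Cre infection. Cells, 1,000 per well, had compound added 4 h post-plating, then virus at ~0.5 moi, and were cultured 44 h.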
Numbers without * were called inactive; ? = inconclusive; . = not tested or not shown; [ ] = dose if it differs, or a comment. Unless noted, calls follow the shape of the dose curve; as a rule, active = well fitted curve in the direction sought with a large enough effect; inconclusive = small, poorly fitted or top-dose-only effect, or another doubt; inactive = no such curve, though single readings can be large; an effect the other way counts as inactive or inconclusive.

SMILES	Sm TGR inh	Pf growth 96h	SARS PLpro yeast	Pf growth 48h	HCMV inh	HCV inhibitor
CCOC(=O)c1sc(N(Cc2ccccc2)C(=O)COC(=O)c2ccccc2O)nc1C	-8%	32%	-4%	39%	12	0%
CCOC(=O)c1cccc(NS(=O)(=O)c2ccc(-c3cnc(C4CC4)o3)cc2)c1	4%	.	.	.	13	.
O=C(CN1CCNCC1)Nc1ccc(Oc2ccccc2)cc1	4%	21%	6%	-25%	-10	7.9µM*
COCCCn1c(SCc2ccc(OC)cc2)nc2cc(OC)c(OC)cc2c1=N	-19%	?	-3%	?	0	?
O=C(NC(Cc1ccccc1)C(=O)O)C1CCN(S(=O)(=O)c2ccccc2C(F)(F)F)CC1 (configuration not stated)	-11%	64%	1%	32%	38	9%
C=CCN(c1ccccc1OC)S(=O)(=O)c1cccc(C(=O)NCC(c2ccc(OC)cc2)N2CCCC2)c1 (configuration not stated)	.	.	.	.	-6	?
COc1ccccc1-c1cn[nH]c1-c1ccc(O)cc1O	-31%	?	2%	?	-40	?
COc1ccccc1Nc1ccc(NC(=O)c2cccc([N+](=O)[O-])c2C)cc1	-5%	-17%	-4%	?	-62*	?
NS(=O)(=O)c1ccc(N2N=C(c3ccccc3)CC2c2ccccc2)cc1 (configuration not stated)	-9%	9.3µM*	-3%	-24%	2	?
COc1ccc(C(=O)Nc2ccc(NC(=O)c3cccc(OC)c3)cn2)cc1	7%	-7%	-1%	?	-37	?
CCOC(=O)C1=CCN(S(=O)(=O)c2ccccc2)C1c1ccc(Cl)cc1 (configuration not stated)	.	.	.	.	-3	.
O=C(NS(=O)(=O)c1ccc(Cl)cc1)c1ccccc1	-2%	14%	-5%	0%	3	12%
CC1CCCCC1NC(=O)COC(=O)c1c2c(nc3ccccc13)/C(=C/c1ccco1)CC2 (configuration not stated)	14µM*	15µM*	-4%	-45%	-33	?
COc1ccc(N(C(=O)CCl)C(C(=O)NCCc2ccccc2)c2cccs2)cc1Cl (configuration not stated)	10µM*	4.7µM*	-54%	9.3µM*	-103*	0.56µM*
CCOc1ccc(N(CC(=O)Nc2ccc(OC)cc2)S(=O)(=O)c2c(C)noc2C)cc1	3%	6.6µM*	3%	.	?	14%
O=C(CSc1cccc[n+]1[O-])Nc1c(Br)cc([N+](=O)[O-])cc1Br	-9%	0%	5%	?	-6	15%
COC(=O)c1c(O)c2ccccc2[nH]c1=O	-3%	.	-3%	-2%	-1	5%
CCC1OC(=O)C[C@H](O)C(C)[C@@H](O[C@@H]2OC(C)C(O)C(N(C)C)C2O)C(CCN2CC(C)CC(C)C2)CC(C)C(=O)/C=C/C(C)=C\[C@@H]1COC1OC(C)C(O)C(OC)C1OC (some centres not stated)	.	3.8µM*	.	?	.	.
CC12CCC(C/C1=N/OC(=O)c1cccc([N+](=O)[O-])c1)C2(C)C (configuration not stated)	-17%	22%	-21%	-15%	-65*	2%
Cc1cnc(C(=O)NNC(=O)c2ccc(Br)cc2)cn1	1%	?	1%	12µM*	?	?
Cc1cccc(-n2cc(CN3CCN(Cc4nccn4C)CC3)c(-c3cccc(F)c3)n2)c1	-15%	-11%	0%	3.3µM*	1	?
COc1ccc(C2/C=C\CN(C(=O)c3ccccc3)CC(=O)N2Cc2ccc(F)cc2)cc1 (configuration not stated)	-5%	?	5%	?	-13	-13%[8.37 µM]
NC(c1ccncc1)c1ccc(Cl)cc1 (configuration not stated)	.	.	.	.	-1	.
CCc1ccc(CNC(=O)C2CC(=O)N(C3CCCC3)C2)cc1 (configuration not stated)	4%	2.6µM*	14%	-14%	0	11%
CCC(=O)N(C)C[C@H]1Oc2cc(-c3ccccc3F)ccc2S(=O)(=O)N([C@H](C)CO)C[C@H]1C	.	.	.	.	5	.
SMILES	Sm TGR inh	Pf growth 96h	SARS PLpro yeast	Pf growth 48h	HCMV inh	HCV inhibitor
COc1ccc(C(=O)C(C)OC(=O)CCN2C(=O)C3CC=CCC3C2=O)cc1 (configuration not stated)	-16%	?	5%	-13%	?	-4%
CCc1ccc(NC(=O)Cn2nnc(-c3ccccc3N)n2)cc1	0%	.	.	.	7	.
CCCc1c(-c2ccc(F)cc2)ncn1CCc1ccccc1OC	.	.	.	.	-40	.
O=C(NCC(c1ccco1)N1CCCC1)c1cccc(S(=O)(=O)N2CCOCC2)c1 (configuration not stated)	-19%	?	6%	?	0	-18%
CCCCN(C(=O)NC(=O)C1=C(N2CCOCC2)/C(=C/c2ccccc2)CC1)S(C)(=O)=O	3%[11.4 µM]	-22%	-10%	.	17	16%
COc1cccc(-c2cc(C(=O)Nc3cc(Cl)ccc3O)on2)c1	-13%	.	.	.	39	.
CCOC(=O)c1ccc(Oc2cn[nH]c2-c2ccc(O)cc2O)cc1	3%	?	8%	?	?	?
O=C(CC(=O)Nc1cccc(F)c1)Nc1cccc(F)c1	-3%	0%	2%	?	52	4%
COc1ccc(-c2csc3ncnc(N4CCN(c5cccc(OC)c5)CC4)c23)cc1	-18%	?	-3%	?	-24	-16%
CCCCN(CC)C(=O)CSc1nc2ccccc2c(=O)n1Cc1ccco1	-8%	.	.	.	-40	.
CC(C)CC(NC(=O)/C(=C\c1ccco1)NC(=O)c1ccco1)C(=O)O (configuration not stated)	35µM*	?	4%	15%	4	5%
O=C(C1=NNCC1c1ccccc1)C1OC1c1ccccc1 (configuration not stated)	22µM*	?	-1%	?	-31	-8%
CC(NC(=O)CCC(=O)c1ccccc1)c1ccc(F)cc1 (configuration not stated)	-2%	?	-1%	?	.	16%
Cc1cccn2c(=O)c3cc(C#N)c(=NC(=O)c4cccs4)n(CC(C)C)c3nc12	-4%	3%	1%	58%	25	-14%
NCCC1CCCC(CCN)N1 (configuration not stated)	3%	26%	.	-1%	36	2%
COc1ccc(CNS(=O)(=O)c2cc(CN3C(=O)c4cccnc4C3=O)ccc2OC)cc1	-10%	15µM*	3%	9%	-34	23%
Cc1ccc(S(=O)(=O)C(NC(=O)c2ccccc2)=C(Cl)Cl)cc1	.	.	.	.	-74*	?
Cc1ncccc1C(=O)N1CCCC(CNC(=O)C2(c3ccc(Cl)cc3)CC2)C1 (configuration not stated)	0%	?	2%	-1%	-5	13%
O=C(N/N=C/c1ccncc1)c1cccc(NC(=O)c2ccc(Cl)cc2)c1	-8%	?	-16%	13µM*	?	-25%
NC1=NC[C@@H](Cc2ccc(O)cc2)N1CCc1cccc2ccccc12	-8%	1.9µM*	-1%	5.9µM*	-10	21%
